Screening results deposited in PubChem BioAssay by Broad Institute.
PrP 5UTR inh: suppresses PrP 5' UTR mRNA reporter expression. inhibition, % (concentration not given with the values). cell-based PrP 5' UTR mRNA reporter, plate reader. actives 0.35% (n = 340,000); in the data active = inhibition above about 52%; note: 0 = median of the neutral control wells
FadD28 FP inh: M. tuberculosis FadD28 bisubstrate binding inhibition. inhibition, % at 12.5 µM. FadD28 bisubstrate probe binding, fluorescence polarization. actives 0.22% (n = 360,000); in the data active = inhibition above about 8.5%, passing the limit was not always enough
Yp Topo-I inh: inhibitors of Yersinia pestis topoisomerase I | AID 504884 | Y. pestis Topo-I cleavage product accumulation, plate reader | actives 0.064% (n = 360,000) | activity, % at 10 µM; in the data active = activity above about 50%, passing the limit was not always enough
TcdB GH inh: TcdB glycohydrolase inhibition | inhibition, % at 9.99 µM | AID 652162 | TcdB glycohydrolase enzymatic assay, plate reader | actives 0.24% (n = 350,000) | P18177; in the data active = inhibition above about 10%
PfHsp40 yeast: restores yeast growth despite PfHsp40 toxicity; S. cerevisiae expressing PfHsp40, growth rescue, ATP luminescence; growth rescue, % at 12.5 µM; actives 0.68% (n = 340,000); AID 504582; in the data active = growth rescue above about 28%, passing the limit was not always enough;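 note: yeast W303a lacking pdr1 and pdr3 grown in galactose medium; growth measured after three days at 30 °C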
BioA inh-1: BioA (M. tuberculosis) enzyme inhibition | purified M. tuberculosis BioA enzyme, plate reader | inhibition, % at 9.99 µM | actives 0.096% (n = 360,000) | AID 602481; in the data active = inhibition above about 40%
BioA inh-2: blocks M. tuberculosis BioA aminotransferase. shares compounds with BioA inh-1. purified BioA enzyme, plate reader, dose response. max activity, %. 310 tested, under 10 active. AID 651679;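 note: top concentration of the dilution series was 10 µM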
Target sequence (P9WQ81 whole entry, looked up): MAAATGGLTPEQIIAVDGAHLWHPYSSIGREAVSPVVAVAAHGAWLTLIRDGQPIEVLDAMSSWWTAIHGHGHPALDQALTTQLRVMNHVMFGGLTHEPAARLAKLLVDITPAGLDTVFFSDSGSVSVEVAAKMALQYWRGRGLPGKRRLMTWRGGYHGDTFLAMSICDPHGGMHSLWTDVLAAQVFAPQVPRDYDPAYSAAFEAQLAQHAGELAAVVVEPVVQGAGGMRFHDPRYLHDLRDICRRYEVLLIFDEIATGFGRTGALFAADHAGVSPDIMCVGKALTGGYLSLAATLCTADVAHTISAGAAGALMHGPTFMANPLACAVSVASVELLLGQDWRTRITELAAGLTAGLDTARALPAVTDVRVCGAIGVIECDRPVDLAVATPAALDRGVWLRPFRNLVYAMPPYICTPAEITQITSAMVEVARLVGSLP
HepG2 tox 2: cytotoxicity in HepG2 cells | shares compounds with BioA inh-1 | 310 tested, under 10 active | max activity, % | AID 651898 | plate reader
3T3 cytotox 5: NIH3T3 viability loss. shares compounds with BioA inh-1. NIH3T3 cytotoxicity, plate reader. activity change, negative = cytotoxicity, % at 26 µM. 310 tested, under 10 active
* = called active by the depositor; i = inactive; nt = no result shown. Most compounds without a hit are left out; they make up all but 1.2% or so of the library. Unless noted, the rule behind the calls is not given here.

SMILES | PrP 5UTR inh | FadD28 FP inh | Yp Topo-I inh | TcdB GH inh | PfHsp40 yeast | BioA inh-1 | BioA inh-2 | HepG2 tox 2 | 3T3 cytotox 5
CCNC(=O)C[C@H]1CC[C@H]2[C@@H](COC[C@H](O)CN2C(=O)Nc2cccc(OC)c2)O1 | nt | nt | nt | nt | nt | -1.2 | nt | nt | nt
C[C@@H]1CN([C@@H](C)CO)C(=O)c2cccc(NC(=O)Nc3ccc(C(F)(F)F)cc3)c2O[C@@H]1CN(C)Cc1ccc(C(=O)Nc2ccccc2N)cc1 | nt | nt | nt | -0.2 | nt | nt | nt | nt | nt
COc1ccc(CCN(C)c2ccc(C(N)=O)cc2[N+](=O)[O-])cc1OC | 4.0 | 0.4 | -11.4 | 1.0 | -0.4 | 49.0* | -8.0 | -12.1 | -9.2
C/C=C/c1ccc2c(c1)O[C@@H](CN(C)C(=O)Nc1ccc(F)cc1)[C@@H](C)CN([C@@H](C)CO)S2(=O)=O | nt | nt | nt | -0.5 | nt | 54.6* | -4.8 | i | -13.9
C[C@@H]1CCCCO[C@@H](CN(C)S(C)(=O)=O)[C@@H](C)CN([C@H](C)CO)C(=O)c2cc(NS(=O)(=O)c3ccc(F)cc3)ccc2O1 | nt | nt | nt | -1.8 | nt | 0.0 | nt | nt | nt
C[C@@H]1CN([C@H](C)CO)C(=O)c2cc(NC(=O)Nc3cccc4ccccc34)ccc2O[C@@H](C)CCCCO[C@H]1CN(C)Cc1ccc(C(=O)O)cc1 | nt | nt | nt | -0.5 | nt | 1.0 | nt | nt | nt
CC1=C(C#N)C(c2cccnc2)C2=C(CC(c3ccc(Cl)cc3)CC2=O)N1 (stereo not given) | -4.4 | -9.9 | 4.2 | nt | 0.5 | 62.7* | -5.9 | 13.7 | -2.8
COc1cc(/C=C2\SC(=S)N(NS(=O)(=O)c3ccccc3)C2=O)ccc1O | -20.7 | 0.6 | 5.5 | 0.1 | -1.0 | 4.1 | nt | nt | nt
